# Test results taken from the supplement of paper PMC3334620.
# Whole data set: some 33,000 sequences, median “E-score (-0.5 to 0.5)” near -0.041, cut for the highest 2% near 0.37. The sample as a whole holds a higher share of the highest values than the screen did.
# Biological target: T1, Ecm22 (UniProt Q05958)
# T1 sequence: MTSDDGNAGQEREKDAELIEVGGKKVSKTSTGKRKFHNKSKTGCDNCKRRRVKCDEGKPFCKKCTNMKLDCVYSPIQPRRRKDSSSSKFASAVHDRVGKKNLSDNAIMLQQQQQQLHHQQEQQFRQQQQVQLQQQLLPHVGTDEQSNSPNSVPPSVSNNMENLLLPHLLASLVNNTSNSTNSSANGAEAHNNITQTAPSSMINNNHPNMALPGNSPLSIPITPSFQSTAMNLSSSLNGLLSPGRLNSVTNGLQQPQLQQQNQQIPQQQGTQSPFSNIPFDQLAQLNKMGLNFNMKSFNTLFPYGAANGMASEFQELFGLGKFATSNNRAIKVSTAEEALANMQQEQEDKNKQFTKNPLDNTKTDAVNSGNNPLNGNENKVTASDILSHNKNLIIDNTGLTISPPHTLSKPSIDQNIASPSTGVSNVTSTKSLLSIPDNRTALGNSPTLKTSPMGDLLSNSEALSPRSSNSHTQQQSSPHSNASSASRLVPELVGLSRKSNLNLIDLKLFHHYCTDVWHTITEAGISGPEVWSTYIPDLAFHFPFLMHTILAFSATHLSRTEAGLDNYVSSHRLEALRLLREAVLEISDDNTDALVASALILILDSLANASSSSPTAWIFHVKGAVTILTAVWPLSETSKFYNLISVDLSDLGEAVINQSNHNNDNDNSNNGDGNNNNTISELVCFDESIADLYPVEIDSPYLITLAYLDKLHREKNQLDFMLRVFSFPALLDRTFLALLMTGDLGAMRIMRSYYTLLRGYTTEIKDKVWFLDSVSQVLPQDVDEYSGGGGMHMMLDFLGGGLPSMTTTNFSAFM
# Test: PBM E-score (8-mer binding enrichment) (E-score (-0.5 to 0.5)); higher = stronger / more preferred TF binding
# Settings: protein concentration: 200 nM; construct: GST-full length
# Description: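 Universal 'all 10-mer' protein binding microarrays (Agilent AMADID 015681) probed with GST-tagged S. cerevisiae TFs (full-length or DBD) made by in vitro transcription/translation (PURExpress), about 100-200 nM. Bound TF was detected with fluorescent anti-GST. Each ungapped 8-mer (which stands for itself and its reverse complement) is scored by the PBM enrichment score (E-score), a modified Wilcoxon-Mann-Whitney statistic from -0.5 to +0.5, computed with the Universal PBM Analysis Suite. Scale: above 0.35 generally sequence-specific binding.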
row,Sequence,PBM E-score
1,CATTCCTC,0.0616
2,AGCAACGC,0.0942
3,GAGAACAA,0.124
4,CAATCGTG,-0.215
5,AGTTGTCA,-0.0616
6,CTAAGCTC,-0.2
7,GCGTATAA,0.394
8,CTGCACAA,-0.214
9,CCTCGTCC,-0.238
10,CGTCGTAC,0.486
11,TCGTTAAA,0.44
12,AGTACCTA,-0.104
13,CTTGCCGA,-0.0634
14,ACTCGCTC,0.354
15,CGGGTACG,0.452
16,AGTGCCAA,-0.0554
17,GAGCCACA,-0.0887
18,GGAGTTGA,0.0109
19,CGTTCCAA,0.365
20,AGACGGTG,-0.132
21,AAGCATTC,-0.157
22,AATCGCCC,-0.0815
23,GCTCTAAA,-0.144
24,ATTCTGGG,-0.192
25,AGTTCGTA,0.449

row,Sequence,PBM E-score
1,AGCGTATC,0.0945
2,ACGACTCA,0.238
3,CGTCGATC,0.0984
4,CGACGGGA,0.227
5,TAACGTGA,-0.142
6,CACGTACG,0.338
7,ACCTCTAG,-0.137
8,CAGGCGCA,-0.24
9,TCACGTAA,0.00322
10,CGGACGAG,-0.0963
11,AATCTGTG,-0.0802
12,ACGACAGG,0.339
13,CGACGAGA,0.08
14,GCGCTTAA,0.0179
15,TAGGACCA,-0.185
16,CAGAACGG,0.075
17,ATTCCGAC,-0.0388
18,CCGTCTTC,-0.175
19,AGCCGGAA,-0.0725
20,AAACGTGG,0.133
21,ATTCCGTA,0.284
22,CCCGTAGC,0.154
23,GATTAGCC,0.0338
24,AGACGACT,0.065
25,CGTTCGTA,0.461

row,Sequence,PBM E-score
1,CATCGTAG,0.261
2,CGTACGCC,0.3
3,CCCGAAGC,-0.0995
4,ACGTTCAA,0.188
5,TAGGACGA,-0.216
6,AGTGGAAT,-0.0777
7,ATACGGCC,0.388
8,GGTGGAAC,0.236
9,AATTTACG,0.303
10,AAAGAGTT,-0.264
11,GTATCGAC,0.165
12,GCGTAACA,0.00254
13,CGTACACC,0.37
14,CGTATAGC,0.477
15,GCTGCATA,-0.114
16,CATACCCC,-0.0887
17,CACGACCC,-0.0107
18,AGATACGC,0.196
19,ATTAACGC,0.122
20,AACGTTCG,0.217
21,CTAGGGAC,-0.323
22,CTACGGCA,0.1
23,GACGTATA,0.365
24,TCGCACGA,0.183
25,ATGGTCTG,-0.0872

row,Sequence,PBM E-score
1,ATCTCGTA,0.466
2,ACCACTGC,-0.25
3,AACGAGTA,0.433
4,TCCTACGA,0.26
5,CAAGATCG,0.122
6,ACAAACGC,0.174
7,CCACCGTA,0.34
8,GTAAACAA,0.279
9,ACGCCCAC,-0.181
10,ACGCAAGG,-0.01
11,GTTAGGGA,0.0493
12,ACGAGCTG,0.411
13,ATTCGTAC,0.468
14,CCGAGCCG,0.227
15,AGCCTGCG,-0.17
16,ATCGTAGA,0.272
17,CATTGGCG,-0.239
18,CCACGAGG,0.00398
19,ACGAACAT,0.386
20,AGTTCCTC,-0.117
21,ACGAACGG,0.392
22,ATCGTATC,0.418
23,AATACGGG,0.229
24,AGCCTTAC,-0.108
25,AACCTCTT,-0.0421

row,Sequence,PBM E-score
1,AGTCGTGA,0.0257
2,ACCGTACG,0.385
3,AGACGAGG,0.202
4,AACGAAGT,0.419
5,ACGAGAGT,0.328
6,CAAGTATG,-0.112
7,GCCTCGAA,0.0731
8,ATCGACGA,-0.00044
9,AACTCGTC,0.102
10,AGTACATA,-0.0214
11,ATTGCAGG,-0.00797
12,CTCGCATA,0.376
13,CATCGTTC,0.428
14,ATTCTATA,-0.00057
15,GCGACGGA,0.124
16,ATAGACAT,-0.0449
17,CAAAACGA,0.278
18,TGTTCTAA,-0.023
19,AGCTACGG,0.112
20,GCTGTCTA,-0.0813
21,CTTACGGA,0.0416
22,CACGGCGA,0.0797
23,CATATCCA,-0.0799
24,GAAGTATC,0.0371
25,CAACGAAG,0.277

row,Sequence,PBM E-score
1,AGGTCTGC,-0.195
2,GTCGTAAC,0.397
3,AGCCTCTC,-0.117
4,GGCTCCTA,-0.159
5,CACGTACC,0.285
6,CCTTTCGA,0.142
7,GAAACGAC,0.41
8,CATATACC,-0.0901
9,AACGATGT,0.396
10,ACGTATAG,0.403
11,CACGTAAA,0.106
12,AGTACGAT,0.407
13,ATCGTTAC,0.264
14,TCCAGCGA,-0.115
15,TAGTCCGA,0.123
16,AATCGAGG,0.0537
17,ACGAGGGA,0.41
18,AAACGACA,0.467
19,GGCGGCGA,-0.157
20,CCGCCACA,-0.107
21,CCAAACGA,0.437
22,ACATCGTG,0.0443
23,ATGCACCA,-0.108
24,ATACGACG,0.485
25,CGATCGAA,0.164

row,Sequence,PBM E-score
1,AAGAACCT,-0.208
2,TGCGACCA,0.215
3,CACGTTTA,0.256
4,TACGTTCA,0.276
5,AGGATGAG,-0.0765
6,GAACCCGC,0.0274
7,AAGTTGGT,0.0141
8,AAGTCGTG,-0.0717
9,GAAGCAGA,-0.215
10,GACGTTTA,0.303
11,AACTGTTC,-0.177
12,CTAACGAA,0.219
13,GCACCGTA,0.371
14,CAGTACAA,-0.0343
15,CACTCGAA,0.0641
16,CGCTCGTC,0.168
17,AACGGAGA,0.18
18,AATGGCTG,-0.124
19,CCGTTCCA,0.373
20,ATGCAAGG,-0.193
21,GCGAACTA,0.114
22,AACTTAGA,-0.0444
